The source of these data is PubChem BioAssay (NCI).

The structures appear in SMILES notation. About 79,000 compounds went through this panel and 15% of them were active in at least one assay; those are over-represented in the sample as a whole. Unmarked numbers belong to inactive results. No stated cut-off is given here; in the data, active means growth inhibition above about 70%; inactive means the rest.

The first experiment is described as follows: NCI Yeast Anticancer Drug Screen. Data for the sgs1 mgt1 strain (AID 161).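 Further: 0% = growth of cultures given vehicle only.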 The conditions noted are these: S. cerevisiae sgs1 mgt1 strain, at 50.0 µM, active compounds read high. Summed up:
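Read-out: growth inhibition vs vehicle controls. Cells: mutant yeast strain deficient in DNA damage repair.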
On to `COc1c2cc(C(C)(C)C)cc1CSCc1cc(C(C)(C)C)cc(c1OC)CCCCC2`, for which the growth inhibition was 16.2%. Same read-out and setting: the value for `CCOCCOCCOCOCCOCCOCC` was 8.4%; that for `CCc1ccc(O)cc1` was 13.3%. Still for that read-out and setting: the value for `NC(N)=NC(=S)Nc1ccc(Cl)cc1` was 7.55%; that for `CCCN1C(=O)CN(S(=O)(=O)c2ccc(Cl)cc2)C1=O` was 3.6%.

For the compound `CCN(CC)CCSSCCN(CC)CC`, the growth inhibition is -7.05%. The same measure, in the same setting: to `CCCCCCCCCCCCS(=O)(=O)O` (tested in a mixture with another compound) belongs -9.05%; to `CC(Nc1cnccn1)Nc1cnccn1`, -0.4%; to `Cn1cc(S(C)=O)c(=O)c2ccccc21` (stereo not given), -5.6%. Same read-out and setting: to `COC(=O)C1(CC(=O)c2ccccc2)NC(=S)NC(=O)C1C#N` (stereo not given) belongs -24.4%; to `CCCCCCCCCCCC(=O)NC(=S)Nc1ccc(C(=O)OCC)cc1`, 57.9%. The same measure, in the same setting: the value for `Cn1nnc(CCCl)n1` was -8.15%; that for `C=C(C)Cc1c(C)c(Cl)cc(Cl)c1OC(=O)Nc1ccccc1` was 30.6%; that for `COC(=O)C1(O)C(=O)NC2=C1C(=O)c1ccccc1C2=O` (stereo not given) was 8.05%. Take `COC(=O)Cc1oc(=O)n(-c2ccccc2)c(=O)c1C(=O)OC`: the growth inhibition is 2.05%.

With `N#CC1=C(N)NC(=O)C(C(N)=O)C1c1ccccc1Cl` (stereo not given), the growth inhibition is -12.1%. Same read-out and setting: the value for `CSc1ccc(C(=NO)c2ccc(SC)cc2)cc1` was -1.3%; that for `CCCNc1nc(Cl)nc2c1cnn2C` was 9.5%.

As for `CN1CCC2(CC1)C(=O)N(Cc1ccccc1)C(=O)C2c1ccccc1` (stereo not given), the growth inhibition is -6%. Consider `CCCCn1cnc2c(=S)nc[nH]c21`, for which the growth inhibition was -6.35%.

Take `CC(=O)c1c(C)n(-c2ccccc2)c2c1nnc1ccccc12`: the growth inhibition is 22.2%. Same read-out and setting: to `Cc1cc(Cl)cc(Cl)c1OCC(=O)O` belongs 4.4%. The same measure, in the same setting: to `S=C(SCc1nc(-c2ccc(Cl)cc2)no1)N1CCSCC1` belongs 17.9%.

A short description of another experiment: NCI Yeast Anticancer Drug Screen. Data for the cln2 rad14 strain (AID 165).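 Further: 0% = growth equal to vehicle treated cultures.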 The conditions noted are these: S. cerevisiae cln2 rad14 strain, at 50.0 µM, active compounds read high. In a few lines:
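The screen exposed genetically defined yeast (cln2 rad14) to test compounds and scored growth inhibition relative to vehicle-treated controls.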
In the case of `O=C1OC(=O)c2ccccc21`, the growth inhibition is -24.8%. On the same count and under the same terms, the value for `CSc1nsc(SC)c1C(N)=O` was 12.5%. In the case of `ClCC1CCCO1` (stereo not given), the growth inhibition was 3.35%. Still for that read-out and setting: to `C=CC(=O)OCCCS(=O)(=O)[O-].C=CC(=O)OCCCS(=O)(=O)[O-].NC1CCCCC1N.[Pt+4]` belongs 37.5%; to `NCc1c(Cl)c(Cl)c(Cl)c(CN)c1Cl`, 11.9%; to `O=C1c2ccccc2C(=O)c2c1cccc2S(=O)(=O)Nc1ccccc1`, -30.1%. Same read-out and setting: to `COC(=O)c1nc[nH]c1C(=O)OC` belongs 4%; to `O=C1c2ccccc2C(=O)N1c1ccc(C(F)(F)F)cc1[N+](=O)[O-]`, -15.8%; to `COc1ccccc1C(=O)O`, -1.75%. In the case of `CC(C)=NNC(=O)c1ccccc1O`, the growth inhibition was 2.3%. Still for that read-out and setting: to `COC1/C=C/OC2(C)Oc3c(C)c(O)c4c(O)c(c(C5SCCS5)c(O)c4c3C2=O)NC(=O)/C(C)=C\C=C\C(C)C(O)C(C)C(O)C(C)C(O)C1C` (stereo not given) belongs 4.85%; to `CCCCCC1NC(C)(C)CO1` (stereo not given), 1.95%. Regarding `CN(/N=C\c1ccc([N+](=O)[O-])cc1)C(=O)c1ccccc1`, the growth inhibition is -33.6%. Same read-out and setting: to `Cc1cn(C2CC3OP(=O)(OCc4ccccc4)OCC3O2)c(=O)[nH]c1=O` (stereo not given) belongs 7.25%; to `N#CC(C#N)=CNC(=S)Nc1ccc(S(=O)(=O)Nc2nccs2)cc1`, 4.85%; to `CCOc1ccccc1NC(=O)CC1Sc2ccccc2NC1=O` (stereo not given), 2.55%. Still for that read-out and setting: to `Cc1cc(Cl)c(Cl)cc1NC(=O)c1c(Br)c(Br)c(Br)c(Br)c1C(=O)O` belongs -16.1%. Still for that read-out and setting: the value for `COc1c2cc(C(C)(C)C)cc1CSCc1cc(C(C)(C)C)cc(c1OC)CCCCC2` was -14.1%. Take `CCOCCOCCOCOCCOCCOCC`: the growth inhibition was 7.25%. The same measure, in the same setting: the value for `CCc1ccc(O)cc1` was 5.85%; that for `NC(N)=NC(=S)Nc1ccc(Cl)cc1` was -4%. Same read-out and setting: to `CCCN1C(=O)CN(S(=O)(=O)c2ccc(Cl)cc2)C1=O` belongs -8%; to `CCN(CC)CCSSCCN(CC)CC`, -15.2%. In the case of `CCCCCCCCCCCCS(=O)(=O)O` (tested in a mixture with another compound), the growth inhibition was -12.4%. The same measure, in the same setting: to `CC(Nc1cnccn1)Nc1cnccn1` belongs -23.4%. On the same count and under the same terms, the value for `Cn1cc(S(C)=O)c(=O)c2ccccc21` (stereo not given) was -13.9%; that for `COC(=O)C1(CC(=O)c2ccccc2)NC(=S)NC(=O)C1C#N` (stereo not given) was -15.8%.
